Results with a measured potency or affinity are listed apart. Unmarked numbers belong to inactive results. How the calls were made is not given here.

This test in a line: cytotoxicity in HEK293 cells, dose response, cytotoxicity control, cell-based, plate reader, cherry-pick (AID 651899).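 Further: cells exposed to compound for 48 hours.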 Particulars: series mostly up to 26 µM; activity change, negative = cytotoxicity: at the top concentration.
Consider `COC(=O)c1c(C(=O)OC)c(-c2ccccc2)n2c1CS(=O)C2` (stereo unspecified), for which the “activity change, negative = cytotoxicity” value is 6.13%.
Consider `Cc1c(C(N)=O)sc(N)c1C(=O)OC(C)C`, for which the “activity change, negative = cytotoxicity” value was 36.6%.
For the compound `CCNC(=O)[C@H]1[C@H](CO)[C@H]2Cn3c(ccc(-c4cccc(F)c4)c3=O)[C@H]2N1C(=O)Cc1cccnc1`, the “activity change, negative = cytotoxicity” value is 11.2%.
As to `O=C(C1CCOCC1)N1CC[C@@H]2[C@H]1c1cc(Br)ccc1N[C@@H]2CO`, the “activity change, negative = cytotoxicity” value was 18.5%.
Regarding `CCc1c(C(=O)NCCc2ccc(OC)c(OC)c2)[nH]c(C)c1C(C)=O`, the “activity change, negative = cytotoxicity” value is -19.5%.
Consider `COc1ccc(CCN(C)c2ccc(C(N)=O)cc2[N+](=O)[O-])cc1OC`, for which the “activity change, negative = cytotoxicity” value is -15.1%.
As to `CN(C)C(=O)C[C@@H]1C[C@@H]2c3cc(NC(=O)c4cccnc4)ccc3O[C@@H]2[C@@H](CO)O1`, the “activity change, negative = cytotoxicity” value was -8.22%.
With `NC(=O)c1ccc(Oc2cccc3cccnc23)c([N+](=O)[O-])c1`, the “activity change, negative = cytotoxicity” value is 22.6%.
Take `COc1cc2c(cc1NC(=O)c1cccnc1)CCCC2`: the “activity change, negative = cytotoxicity” value is -10.4%.
For `CCc1c(C)nc2ncnn2c1Nc1ccc(C#N)c(Cl)c1`, the “activity change, negative = cytotoxicity” value is -0.614%.
For `Cc1cc(NC(=O)CN(C)S(=O)(=O)c2cnc[nH]2)ccc1Br`, the “activity change, negative = cytotoxicity” value was -14.2%.
For `CC1(C(=O)NCc2ccc(F)c(F)c2)Cc2c(-c3cccc(C(N)=O)c3)ccnc2O1` (stereo unspecified), the “activity change, negative = cytotoxicity” value was -17.7%.
In the case of `C=C(C)CSc1nc(N)c2c3c(sc2n1)CCC3` it was 11.3%; in that of `O=C(c1ccc2c(c1)OCO2)N1CC[C@@H]2[C@H](CO)Nc3ccc(-c4ccc(F)cc4)cc3[C@@H]21`, 6.2%; in that of `O=c1[nH]c(N2CCN(Cc3ccc4c(c3)OCO4)CC2)nc2c1CCCC2`, 17.7%.
Consider `CC(=O)c1ccc(N2CCN(S(=O)(=O)c3c(C(=O)N4CCCC4)c(C)n(C)c3C)CC2)cc1`, for which the “activity change, negative = cytotoxicity” value was 15.4%.
Regarding `Cc1cccc(C2c3[nH]c4ccccc4c3CCN2C(=O)CN2CCOC2=O)n1` (stereo unspecified), the “activity change, negative = cytotoxicity” value was 12.6%.
The result for `COc1ccc(C(=O)Nc2cccnc2)cc1OC` reads -16.8%; that for `Cc1nc2nc(SCC(=O)NCc3ccco3)nn2c(C)c1Cc1ccccc1`, -21.3%; that for `COc1ccc(-c2ccc3c(c2)[C@H]2[C@H](CCN2C(=O)Cc2cccnc2)[C@H](CO)N3C)cc1`, -9.23%.
Take `Cn1nnc2cc(C(=O)Nc3cccnc3)ccc21`: the “activity change, negative = cytotoxicity” value is -8.5%.
In the case of `Fc1ccc(-c2ccc3c(c2)C2CC3CCN2)cc1` (stereo unspecified), the “activity change, negative = cytotoxicity” value is 8.18%.
On to `Cn1c(=O)c2c(nc(OCc3cccnc3)n2Cc2ccccc2)n(C)c1=O`, for which the “activity change, negative = cytotoxicity” value is 0.309%.
Turning to `CCc1nn(CC(=O)N2CCN(Cc3ccc4c(c3)OCO4)CC2)c(=O)c2cc3occc3n12`, the “activity change, negative = cytotoxicity” value was 7.76%.
For the compound `CC(=O)c1ccc(N2CCN(C(=O)Cc3ccccc3)CC2)c(F)c1`, the “activity change, negative = cytotoxicity” value was 0.47%.
Take `CC(=O)c1c(C)[nH]c(C(=O)Nc2cccnc2)c1C`: the “activity change, negative = cytotoxicity” value was -21.9%.
In the case of `COc1ccc([N+](=O)[O-])cc1C(=O)NC1CCN(Cc2ccccc2)CC1` it was 24%; in that of `CCNC(=O)[C@H]1[C@H](CO)[C@H]2Cn3c(ccc(-c4ccccc4)c3=O)[C@H]2N1C(=O)Cc1cccnc1`, 18.2%; in that of `COCCNC(=O)C[C@H]1CC[C@@H]2[C@H](COc3ccc(NC(=O)Nc4cccc(F)c4)cc3C(=O)N2C)O1`, 11.2% [at 23.5 µM].
Take `CC1(C)CC(=O)C=C(c2ccc3ncccc3c2)C1`: the “activity change, negative = cytotoxicity” value is -15.8%.
Turning to `O=C(C[n+]1cc(-c2ccc(Cl)cc2)n2c1CCC2)N1c2ccccc2Sc2ccccc21`, the “activity change, negative = cytotoxicity” value is -9.9%.
As for `COc1ccc(Cn2ccc(=O)c(Cc3c(Cl)cccc3Cl)c2C)cc1`, the “activity change, negative = cytotoxicity” value is 9.69%.
The result for `COc1cc(-c2n[nH]c(=S)n2C(C)c2ccccc2)cc(OC)c1OC` (stereo unspecified) reads 29.1%; that for `Cc1c2cnn(CC(=O)NCc3ccccn3)c(=O)c2c(C)n1Cc1ccc(Cl)cc1`, 26.4%.
`Nn1c(SCc2nc3ccccc3[nH]2)nnc1-c1cccnc1`: the “activity change, negative = cytotoxicity” value is -16.1%.
Consider `CN1c2ccc(-c3cccc(F)c3)cc2[C@H]2[C@H](CCN2C(=O)c2ccc3c(c2)OCO3)[C@H]1CO`, for which the “activity change, negative = cytotoxicity” value is 1.38% [at 23.5 µM].

These data come from PubChem BioAssay AID651899 (Broad Institute, 2012).
